This is an account of results in PubChem BioAssay (NCATS).

Assay [1] is described as follows: MultiTox-Fluor Cytotoxicity Assay - LYMP1-001 - Live Cells (AID 947).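 Also: 0% = DMSO only and full inhibition = tetraoctylammonium bromide control.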
A short description of assay [2]: Cell Viability - LYMP2-014 (AID 983).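 Also: cells exposed to compound for 24 h at 37 °C; plate controls were DMSO only for no effect and 92 µM tetraoctylammonium bromide for full effect; nearly all actives have a fitted effect of over 50% in size.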 The method in brief:
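Decrease in intracellular ATP after 24 hr treatment at 37 C, measured by luciferase luminescence, indicated cytotoxicity. Concentration-response data were fitted with the standard Hill equation to give AC50.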

For assay [3], the target named is Peroxisome proliferator-activated receptor delta (Homo sapiens) (UniProt Q03181). Briefly: qHTS assay for small molecule agonists of peroxisome proliferator-activated receptor delta signaling (AID 588534; calls by dose curve;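 also: 0% = DMSO basal wells and 100% = positive control agonist at 10 µM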). Summed up:
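Reporter cells were plated and held 5 hrs at 37 C before compounds were added. After 18 hrs at 37 C, CCF4 dye was loaded for 2 hrs at RT and fluorescence measured.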
(In general: qHTS replaces the single test concentration by a dilution series.)

Assay [4] in a line: qHTS assay for small molecule antagonists of peroxisome proliferator-activated receptor delta signaling (AID 588535; active = well fitted inhibition curve with a large enough effect in the signal ratio, with a control signal flat, not every such curve was filed as active; the % refers to the signal ratio;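 as to max response: cells co-treated with a PPAR-delta agonist as stimulator during compound exposure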). The note with it: HEK293T PPARd-UAS-bla, beta-lactamase FRET ratio, 18 h; 460 nm channel. The method in brief:
(§1)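 Cell-based beta-lactamase assay in antagonist mode: 4000 HEK293T PPAR-delta-UAS-bla cells per well, 5 hr preincubation then 18 hr compound incubation at 37 C. IC50 obtained by Hill equation fitting.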

Assay [5] deals with Peroxisome proliferator-activated receptor delta (Homo sapiens) (UniProt Q03181). Described as above. The method in brief: as §1
In assay [6] the target is Peroxisome proliferator-activated receptor gamma (Homo sapiens) (UniProt P37231). In words: qHTS assay for small molecule agonists of peroxisome proliferator-activated receptor gamma signaling (AID 588536; active = well fitted curve in the direction sought with a large enough effect in the signal ratio, with a control signal flat, not every such curve was filed as active; the % refers to the signal ratio;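 also: 0% = DMSO basal wells and 100% = rosiglitazone at 2 µM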). Summed up: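 Test agents, titrated, stimulated HEK293 UAS-bla cells overnight (16 h, 37 C). Substrate CCF4 was then added for two hours at room temperature before fluorescence reading.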

Assay [7] shares this target. In words: qHTS assay for small molecule antagonists of peroxisome proliferator-activated receptor gamma signaling (AID 588537; active = well fitted inhibition curve with a large enough effect in the signal ratio, with a control signal flat, not every such curve was filed as active; the % refers to the signal ratio;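 also: reporter cells co-stimulated with 50 nM rosiglitazone agonist during compound treatment; % of control where 0% means no effect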). Summed up: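 Inhibitors of agonist-stimulated UAS-bla reporter activity were sought in HEK293 cells; rosiglitazone (50 nM) defined full signal and DMSO baseline. Curves fitted to Hill model gave IC50 and efficacy.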
The target in assay [8] is Voltage-gated inwardly rectifying potassium channel KCNH2 (Homo sapiens) (UniProt Q12809). In words: qHTS Assay for Small Molecule Inhibitors of the Human hERG Channel Activity (AID 588834).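 Also: lower thallium flux fluorescence means stronger hERG block; nearly all actives have a fitted effect of over 50% in size.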 Also: potency is read from the fitted curve at half-maximal effect. Summed up:
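Concentration-response qHTS measuring drop in thallium-sensitive dye signal. U2OS cells carrying BacMam hERG; compound exposure ~10 min, then stimulation buffer and 2 min read at 1 sec intervals.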

Assay [9] is described as follows: qHTS assay for small molecule disruptors of the mitochondrial membrane potential - 5 hr assay (AID 651755; calls by dose curve; also: % is scaled to controls: 0 for no effect and ±100 for the full control effect; nearly all actives have a fitted effect of over 40% in size). The method in brief: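 HepG2, 2,000 cells/well, overnight attach; cpd or DMSO 5 hr, 37C/5% CO2; Mito-MPS 30 min 37C; fluor 490/535 + 540/590 nm.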
A short description of assay [10]: qHTS assay for environmental chemicals that activate the Aryl hydrocarbon Receptor (AhR) signaling pathway (AID 651777). Also: % of control where 0% means no effect; nearly all actives have a fitted effect of over 15% in size. The note with it: 1A2-DRE human hepatoma cells, luciferase, 24 h; activation: stronger effect = higher value. The method in brief: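 Following a 24 hr incubation with test chemicals at 37 C and 5% CO2, 1A2-DRE human hepatoma cells received One-Glo reagent; after 30 min at room temperature, luciferase output reflected CYP1A2 induction via AhR.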

Assay [11] is described as follows: Cell Viability - NIH 3T3 (AID 541).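 Also: cells exposed to compound for 40 hours; plate controls were DMSO alone for no effect and tamoxifen positive control for full effect; nearly all actives have a fitted effect of over 25% in size.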 To be noted: NIH 3T3 cell viability, qHTS; activity change, negative = cytotoxicity: at 92.2 µM (top of the series). The method in brief:
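AC50 values reflect concentration-dependent loss of intracellular ATP in NIH 3T3 cells after 40 hr treatment in complete culture medium, quantified by luciferase-based luminescence.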

Assay [12] in a line: Cell Viability - LYMP2-018 (AID 985).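 Also: compound exposure lasted 24 hr at 37 °C; plate controls were DMSO only for no effect and tetraoctylammonium bromide at 92 µM for full effect; nearly all actives have a fitted effect of over 50% in size.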 The method in brief: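 Acute cytotoxicity is scored as a concentration-dependent drop in intracellular ATP after 24 hr exposure of the lymphoblastoid line in complete culture medium, measured by luciferase luminescence. Potency is expressed as AC50 from Hill modelling.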
Assay [13] can be described thus: Cell Viability - LYMP2-024 (AID 988).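 Also: cells exposed to compound for 24 hr at 37 °C; plate controls were DMSO only for no effect and 92 µM tetraoctylammonium bromide for full effect; nearly all actives have a fitted effect of over 60% in size.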 The method in brief:
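Acute toxicity is measured as concentration-dependent loss of intracellular ATP in a human lymphoblastoid line treated 24 hours at 37 C. Luciferase luminescence quantifies ATP; AC50 values come from standard Hill-equation modelling.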

The target of assay [14] is Glucocorticoid receptor (Homo sapiens) (UniProt P04150). Briefly: qHTS assay for small molecule agonists of glucocorticoid receptor signaling (AID 588532; active = well fitted curve in the direction sought with a large enough effect in the signal ratio, with a control signal flat; the % refers to the signal ratio;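 also: 100% = dexamethasone at 0.1 µM and 0% = DMSO only wells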). To be noted: HeLa MMTV-bla, beta-lactamase ratio, agonist, 18 h; stronger effect = higher value; percent of dexamethasone control, DMSO zero. Summed up:
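Quantitative HTS using CellSensor MMTV-bla HeLa cells in charcoal/dextran-treated serum; compounds tested up to 92 uM. After 18 h at 37 C, CCF4 dye reported reporter induction.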

Assay [15] shares this target. In words: qHTS assay for small molecule antagonists of glucocorticoid receptor signaling (AID 588533; active = well fitted inhibition curve with a large enough effect in the signal ratio, with a control signal flat, not every such curve was filed as active; the % refers to the signal ratio;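 also: cells stimulated with 2 nM dexamethasone as agonist; % is scaled to controls: 0 for no effect and ±100 for the full control effect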). The method in brief: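 Antagonist-mode qHTS: compound titrations added to GRE-bla HeLa cells, then dexamethasone 2 nM final; 18 h, 37 C. CCF4 FRET fluorescence normalized to dexamethasone and DMSO; IC50 from Hill fit.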
A short description of assay [16]: qHTS assay for small molecule agonists of the antioxidant response element (ARE) signaling pathway (AID 651741; active = well fitted activation curve with a large enough effect in the signal ratio; the % refers to the signal ratio; also: % of control where 0% means no effect). The method in brief: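 Seeding 2,000 ARE-bla HepG2 cells per well preceded a 5 h incubation at 37 C/5% CO2 and a 16 h compound exposure at 37 C. Beta-lactamase reporter activity was then quantified by fluorescence after 2 h with LiveBLAzer B/G FRET substrate.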

Assay [17] in a line: qHTS assay for small molecule activators of the nuclear factor-kappa B (NF-kB) signaling pathway (AID 651749; active = well fitted activation curve with a large enough effect in the signal ratio; the % refers to the signal ratio; also: % of control where 0% means no effect). To be noted: NF-kB-bla ME-180 cells, beta-lactamase FRET ratio, 16 h; stronger effect = higher value. Summed up: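 Stably transfected ME-180 line; NF-kB response element upstream of beta-lactamase. Treatment: compound or DMSO, 16 hr. Detection: fluorescent FRET substrate.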

Assay [18] can be described thus: Cell Viability - H-4-II-E (AID 543).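 Also: cells exposed to compound for 40 hours; % is scaled to controls: 0 for no effect and ±100 for the full control effect; nearly all actives have a fitted effect of over 35% in size.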 Summed up: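 Here, cytotoxicity is measured in the rat hepatoma line H-4-II-E as loss of intracellular ATP after 40 hr compound treatment, detected by luciferase luminescence.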
Assay [19] has as its target Estrogen receptor (Homo sapiens) (UniProt P03372). Briefly: qHTS assay for small molecule antagonists of estrogen receptor alpha signaling (AID 588513; active = well fitted curve in the direction sought with a large enough effect in the signal ratio, with a control signal flat, not every such curve was filed as active; the % refers to the signal ratio; also: % is scaled to controls: 0 for no effect and ±100 for the full control effect). The method in brief:
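Beta-lactamase reporter, antagonist mode, HEK 293 GripTite cells; 0.5nM E2 stimulus, 18 h, 37 C; CCF4 dye 2 h RT; fluorescence. IC50 and efficacy from Hill fits, normalized to E2 and DMSO.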

Assay [20] shares this target. In words: qHTS assay for small molecule agonists of estrogen receptor alpha signaling (AID 588514; calls by dose curve;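 also: 0% = vehicle only and 100% = reference agonist; nearly all actives have a fitted effect of over 70% in size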). The method in brief: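 Reporter-gene assay. […] controls beta-lactamase in HEK 293 GripTite cells; after 18 hrs with compound, CCF4 substrate is added for 2 hrs and fluorescence is read.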

Values joined by “and” are separate entries in the source; they are usually repeats but may differ in a detail not shown here. Equal entries are not always repeated. Records with an inconclusive call do not appear. Active and inactive are the calls of the source. Unless noted, calls follow the shape of the dose curve; as a rule, active = well fitted curve in the direction sought with a large enough effect; inconclusive = small, poorly fitted or top-dose-only effect, or another doubt; inactive = no such curve, though single readings can be large; an effect the other way counts as inactive or inconclusive.

Voltage-gated inwardly rectifying potassium channel KCNH2 (Homo sapiens), sequence (Q12809 whole entry, looked up): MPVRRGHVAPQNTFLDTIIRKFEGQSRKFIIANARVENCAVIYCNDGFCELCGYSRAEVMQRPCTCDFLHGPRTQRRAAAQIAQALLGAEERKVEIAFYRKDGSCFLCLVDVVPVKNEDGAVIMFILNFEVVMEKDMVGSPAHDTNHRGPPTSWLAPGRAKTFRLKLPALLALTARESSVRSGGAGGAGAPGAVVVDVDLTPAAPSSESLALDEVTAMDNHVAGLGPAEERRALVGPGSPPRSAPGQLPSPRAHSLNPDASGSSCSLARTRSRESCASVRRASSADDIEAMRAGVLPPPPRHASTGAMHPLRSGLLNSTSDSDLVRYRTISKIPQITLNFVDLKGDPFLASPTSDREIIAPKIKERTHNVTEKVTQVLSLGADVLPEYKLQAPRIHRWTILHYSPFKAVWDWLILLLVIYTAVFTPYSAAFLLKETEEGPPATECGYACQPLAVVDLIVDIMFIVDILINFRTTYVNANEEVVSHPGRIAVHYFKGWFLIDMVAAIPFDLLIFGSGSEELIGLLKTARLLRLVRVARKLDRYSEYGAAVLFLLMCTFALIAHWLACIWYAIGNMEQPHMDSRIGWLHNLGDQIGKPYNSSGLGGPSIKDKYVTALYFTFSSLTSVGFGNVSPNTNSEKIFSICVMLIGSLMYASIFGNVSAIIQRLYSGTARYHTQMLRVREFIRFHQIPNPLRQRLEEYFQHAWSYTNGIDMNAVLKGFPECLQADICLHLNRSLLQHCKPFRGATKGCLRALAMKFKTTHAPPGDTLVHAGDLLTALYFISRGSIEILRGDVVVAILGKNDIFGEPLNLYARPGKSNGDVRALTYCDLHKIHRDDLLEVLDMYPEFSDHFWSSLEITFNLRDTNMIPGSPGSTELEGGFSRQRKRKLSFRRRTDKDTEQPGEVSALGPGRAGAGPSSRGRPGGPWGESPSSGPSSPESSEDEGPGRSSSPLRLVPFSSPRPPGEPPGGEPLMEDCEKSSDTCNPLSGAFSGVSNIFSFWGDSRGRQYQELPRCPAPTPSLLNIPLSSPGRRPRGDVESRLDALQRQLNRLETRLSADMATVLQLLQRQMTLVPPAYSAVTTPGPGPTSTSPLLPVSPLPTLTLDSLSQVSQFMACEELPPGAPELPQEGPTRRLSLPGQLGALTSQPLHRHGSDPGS
Peroxisome proliferator-activated receptor delta (Homo sapiens), sequence (Q03181 whole entry, looked up): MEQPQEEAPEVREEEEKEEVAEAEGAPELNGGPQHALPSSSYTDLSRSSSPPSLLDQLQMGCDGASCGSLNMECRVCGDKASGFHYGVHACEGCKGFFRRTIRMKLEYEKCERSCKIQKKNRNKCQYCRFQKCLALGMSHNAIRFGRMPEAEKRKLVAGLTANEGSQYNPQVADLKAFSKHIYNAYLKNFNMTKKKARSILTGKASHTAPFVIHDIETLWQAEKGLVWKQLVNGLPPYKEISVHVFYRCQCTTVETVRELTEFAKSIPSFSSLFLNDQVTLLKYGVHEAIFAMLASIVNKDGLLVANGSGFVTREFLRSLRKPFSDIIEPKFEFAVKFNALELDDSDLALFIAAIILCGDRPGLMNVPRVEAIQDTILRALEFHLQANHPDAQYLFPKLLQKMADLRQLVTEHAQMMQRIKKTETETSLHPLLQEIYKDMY
Glucocorticoid receptor (Homo sapiens), sequence (P04150 whole entry, looked up): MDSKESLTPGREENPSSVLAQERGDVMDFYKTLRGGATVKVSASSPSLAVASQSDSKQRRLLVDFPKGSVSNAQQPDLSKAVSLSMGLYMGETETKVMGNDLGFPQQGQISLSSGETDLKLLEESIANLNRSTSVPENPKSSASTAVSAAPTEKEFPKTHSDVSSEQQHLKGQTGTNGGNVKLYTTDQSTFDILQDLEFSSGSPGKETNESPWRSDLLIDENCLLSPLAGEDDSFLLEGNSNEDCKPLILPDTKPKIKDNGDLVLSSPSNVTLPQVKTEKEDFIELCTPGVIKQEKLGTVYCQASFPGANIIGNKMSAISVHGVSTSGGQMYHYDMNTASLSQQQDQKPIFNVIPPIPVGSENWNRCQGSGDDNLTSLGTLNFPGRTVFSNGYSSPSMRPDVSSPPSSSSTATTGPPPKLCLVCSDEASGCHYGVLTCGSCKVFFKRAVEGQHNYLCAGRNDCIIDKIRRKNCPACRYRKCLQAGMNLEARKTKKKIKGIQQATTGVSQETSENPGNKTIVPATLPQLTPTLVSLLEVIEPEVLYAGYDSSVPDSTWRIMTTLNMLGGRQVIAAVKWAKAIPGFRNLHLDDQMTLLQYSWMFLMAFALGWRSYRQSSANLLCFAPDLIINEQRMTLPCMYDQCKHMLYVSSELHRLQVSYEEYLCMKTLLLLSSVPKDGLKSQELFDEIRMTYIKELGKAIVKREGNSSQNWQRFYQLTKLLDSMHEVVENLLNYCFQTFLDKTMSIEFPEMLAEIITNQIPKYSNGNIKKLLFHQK
Peroxisome proliferator-activated receptor gamma (Homo sapiens), sequence (P37231 whole entry, looked up): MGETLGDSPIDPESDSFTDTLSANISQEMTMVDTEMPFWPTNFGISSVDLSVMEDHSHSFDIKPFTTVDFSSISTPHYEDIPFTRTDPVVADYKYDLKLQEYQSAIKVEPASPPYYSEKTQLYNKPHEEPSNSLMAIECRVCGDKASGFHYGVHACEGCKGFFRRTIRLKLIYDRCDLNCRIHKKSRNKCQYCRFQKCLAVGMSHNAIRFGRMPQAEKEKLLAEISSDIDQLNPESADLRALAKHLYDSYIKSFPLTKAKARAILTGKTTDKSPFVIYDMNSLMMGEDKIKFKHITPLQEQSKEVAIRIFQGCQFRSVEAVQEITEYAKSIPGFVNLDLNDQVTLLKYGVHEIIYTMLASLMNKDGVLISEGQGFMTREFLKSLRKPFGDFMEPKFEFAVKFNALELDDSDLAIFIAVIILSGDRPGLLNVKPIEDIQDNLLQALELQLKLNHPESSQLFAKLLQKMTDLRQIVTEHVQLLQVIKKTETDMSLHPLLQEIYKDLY
Estrogen receptor (Homo sapiens), sequence (P03372 whole entry, looked up): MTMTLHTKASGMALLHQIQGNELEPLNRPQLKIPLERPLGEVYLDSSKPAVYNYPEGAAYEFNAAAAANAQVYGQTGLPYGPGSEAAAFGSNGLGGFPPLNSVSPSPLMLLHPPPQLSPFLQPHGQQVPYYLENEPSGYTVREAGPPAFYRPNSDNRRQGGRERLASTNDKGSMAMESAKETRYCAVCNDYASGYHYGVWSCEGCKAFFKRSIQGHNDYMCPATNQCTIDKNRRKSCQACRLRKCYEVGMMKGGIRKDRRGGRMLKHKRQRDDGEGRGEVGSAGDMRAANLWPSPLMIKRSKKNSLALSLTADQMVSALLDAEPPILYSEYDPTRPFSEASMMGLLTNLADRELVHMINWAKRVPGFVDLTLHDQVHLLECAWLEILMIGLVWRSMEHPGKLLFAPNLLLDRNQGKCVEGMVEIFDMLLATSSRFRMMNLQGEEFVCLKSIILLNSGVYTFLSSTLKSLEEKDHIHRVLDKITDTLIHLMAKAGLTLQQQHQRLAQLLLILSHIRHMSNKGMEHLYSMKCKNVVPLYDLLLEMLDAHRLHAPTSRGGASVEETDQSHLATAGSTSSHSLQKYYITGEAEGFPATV

As to `Nc1cc(Cl)cc(C(=O)O)c1Cl`, the compound was classed as inactive in assay [1], in assay [3], in assay [5] and in assay [6]. For the same compound, the Potency entry in assay [2], in assay [7], in assay [8] and in assay [9] was “inactive” each time. Moreover, in assay [4], the max response was -17.7% and 9.43%. In addition, the activation in assay [10] is 7.92% (inactive) and 6.33% (inactive).
With `ClCCOCCCl`, the Potency entry in assay [11], in [2], in assay [12], in [13], in [8] and in assay [16] was “inactive” in each case. Besides, the Potency result in [9] is “inactive”. Also, the activation in assay [14] was 0.183% (inactive); in [17], -0.467% (inactive); in assay [10] it was -0.172% (inactive). Moreover, the compound was called inactive in assay [15], in assay [3], in assay [5] and in assay [6]. In addition, the max response in [4] stood at 5.43%.
On to `BrCC(Br)C1CCC(Br)C(Br)C1` (centres undefined), for which the compound was called inactive in [1] and in assay [6]. For the same compound, the Potency result in assay [2], in [12], in [13] and in [9] was “inactive” in each case. Moreover, the activation in assay [14] is 3.61% (inactive); in assay [17], -1.21% (inactive); in assay [10] it was -0.172% (inactive). For the same compound, in assay [8], the Potency is 22.4 µM (active).
Consider `FC(Cl)(Cl)Cl`, for which the Potency entry in assay [11], in assay [18], in assay [2], in assay [12], in assay [13] and in assay [7] was “inactive” in each case. In addition, the Potency entry in assay [8], in assay [16] and in assay [9] was “inactive” in each case. Further, the activation in assay [14] was 0.534% (inactive); in assay [10] it was -1.34% (inactive). In addition, the outcome in assay [15] and in assay [6] was inactive.
As to `C[N+](=O)[O-]`, the Potency entry in assay [11], in [18], in assay [12], in assay [13], in [19] and in assay [20] was “inactive” in each case. In addition, the Potency entry in assay [7], in assay [8] and in assay [9] was “inactive” throughout. The compound was classed as inactive in assay [1], in assay [15], in assay [3], in assay [5] and in [6]. For the same compound, the results for the activation in [14], in assay [17] and in [10] were -0.802% (inactive), -0.658% (inactive) and 0.25% (inactive), respectively. In assay [4], the max response was 3.34%.
Consider `CC(C)OS(C)(=O)=O`, for which the Potency result in assay [11], in assay [18], in assay [12], in assay [19], in assay [20] and in [8] was “inactive” in each case. In assay [9], the Potency result was “inactive”. Moreover, the compound was called inactive in [3], in assay [5] and in [6]. The max response in [4] is -20%. Moreover, in assay [10], the activation is 1.58% (inactive).
Turning to `O=c1ccc(=O)[nH][nH]1`, the Potency entry in assay [11], in assay [18], in assay [2], in [12], in assay [13] and in [7] was “inactive” throughout. For the same compound, the Potency result in assay [8] is “inactive”. For the same compound, the call in assay [1] and in assay [6] was inactive. Besides, the activation in assay [17] is -0.7% (inactive) and 1.42% (inactive); in assay [10] it was 0.524% (inactive) and -2.54% (inactive).
For `Cc1ccc2c(C)cccc2c1`, the Potency entry in assay [11], in [2], in assay [12], in assay [13], in assay [19] and in assay [20] was “inactive” each time. Besides, the Potency result in [7], in [8] and in assay [16] was “inactive” in each case. Also, the activation in assay [14] was -2.73% (inactive). Also, the compound was classed as inactive in assay [15], in assay [3], in [5] and in [6]. Also, the max response in assay [4] stood at 16.7%.
Regarding `CC(Cl)CCl` (centres undefined), the Potency entry in [11], in [18], in assay [2], in assay [12], in assay [13] and in assay [19] was “inactive” throughout. The Potency result in assay [20], in [8], in assay [16] and in assay [9] was “inactive” each time. In addition, the compound was classed as inactive in assay [1], in assay [15], in assay [3] and in assay [6]. Moreover, in [14], the activation was 4.13% (inactive).
